# B1: unnamed (peptide)
# chain: TKIRRRPQQPLTDFT
# Target: AgAbp1
# Test: SPOT peptide array binding signal intensity (averaged, normalized) (arbitrary units (background-subtracted, floor 0; scale differs between SH3 domains)); higher = stronger binding of the SH3 domain to the peptide
# Experimental: (§1)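 GST-tagged SH3 domains from S. cerevisiae (Sc), A. gossypii (Ag), C. albicans (Ca) and S. pombe (Sp) were incubated at 10 ug/ml overnight at 4 C on cellulose SPOT membranes carrying 292 synthetic 15-mer peptides mined from the S. cerevisiae proteome (cysteines replaced by serines). Binding was detected with anti-GST antibody, HRP secondary and chemiluminescence, quantified with Genespotter, and reported as normalized spot intensities averaged over biological replicates.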
row,Binder,SPOT peptide array binding signal intensity
1,B1,21

# Target: AgBbc1
# Test: as above
# Experimental: as §1
row,Binder,SPOT peptide array binding signal intensity
1,B1,109

# Target: AgBem1-D1
# Test: as above
# Experimental: as §1
row,Binder,SPOT peptide array binding signal intensity
1,B1,32

# Target: AgBzz1-D1
# Test: as above
# Experimental: as §1
row,Binder,SPOT peptide array binding signal intensity
1,B1,42.5

# Target: AgBzz1-D2
# Test: as above
# Experimental: as §1
row,Binder,SPOT peptide array binding signal intensity
1,B1,82

# Target: AgCyk3
# Test: as above
# Experimental: as §1
row,Binder,SPOT peptide array binding signal intensity
1,B1,2

# Target: AgFus1
# Test: as above
# Experimental: as §1
row,Binder,SPOT peptide array binding signal intensity
1,B1,150

# Target: AgHof1
# Test: as above
# Experimental: as §1
row,Binder,SPOT peptide array binding signal intensity
1,B1,39.8

# Target: AgHse1
# Test: as above
# Experimental: as §1
row,Binder,SPOT peptide array binding signal intensity
1,B1,61.5

# Target: AgLsb1
# Test: as above
# Experimental: as §1
row,Binder,SPOT peptide array binding signal intensity
1,B1,22

# Target: AgLsb4
# Test: as above
# Experimental: as §1
row,Binder,SPOT peptide array binding signal intensity
1,B1,18

# Target: AgMyo5
# Test: as above
# Experimental: as §1
row,Binder,SPOT peptide array binding signal intensity
1,B1,0.5

# Target: AgNbp2
# Test: as above
# Experimental: as §1
row,Binder,SPOT peptide array binding signal intensity
1,B1,6

# Target: AgRvs167
# Test: as above
# Experimental: as §1
row,Binder,SPOT peptide array binding signal intensity
1,B1,2.33

# Target: AgSho1
# Test: as above
# Experimental: as §1
row,Binder,SPOT peptide array binding signal intensity
1,B1,3

# Target: AgSla1-D1-D2
# Test: as above
# Experimental: as §1
row,Binder,SPOT peptide array binding signal intensity
1,B1,12.5

# Target: AgSla1-D3
# Test: as above
# Experimental: as §1
row,Binder,SPOT peptide array binding signal intensity
1,B1,3.5

# Target: CaAbp1-D1
# Test: as above
# Experimental: as §1
row,Binder,SPOT peptide array binding signal intensity
1,B1,276

# Target: CaAbp1-D2
# Test: as above
# Experimental: as §1
row,Binder,SPOT peptide array binding signal intensity
1,B1,158

# Target: CaBbc1
# Test: as above
# Experimental: as §1
row,Binder,SPOT peptide array binding signal intensity
1,B1,518

# Target: CaBem1-D1
# Test: as above
# Experimental: as §1
row,Binder,SPOT peptide array binding signal intensity
1,B1,13

# Target: CaBzz1-D1
# Test: as above
# Experimental: as §1
row,Binder,SPOT peptide array binding signal intensity
1,B1,137

# Target: CaBzz1-D2
# Test: as above
# Experimental: as §1
row,Binder,SPOT peptide array binding signal intensity
1,B1,147

# Target: CaCyk3
# Test: as above
# Experimental: as §1
row,Binder,SPOT peptide array binding signal intensity
1,B1,76

# Target: CaFus1
# Test: as above
# Experimental: as §1
row,Binder,SPOT peptide array binding signal intensity
1,B1,338

# Target: CaHof1
# Test: as above
# Experimental: as §1
row,Binder,SPOT peptide array binding signal intensity
1,B1,0.25

# Target: CaHse1
# Test: as above
# Experimental: as §1
row,Binder,SPOT peptide array binding signal intensity
1,B1,6.5

# Target: CaLsb1
# Test: as above
# Experimental: as §1
row,Binder,SPOT peptide array binding signal intensity
1,B1,≤ 0

# Target: CaLsb4
# Test: as above
# Experimental: as §1
row,Binder,SPOT peptide array binding signal intensity
1,B1,22.5

# Target: CaMyo5
# Test: as above
# Experimental: as §1
row,Binder,SPOT peptide array binding signal intensity
1,B1,1.5

# — the supplement of paper PMC4466140
